Compounds with a hit are over-represented: about 2.7% of the library has one in this group of screens.
S2 tox – Viability Counterscreen for Primary qHTS for Inhibitors of ATXN expression. Potency, µM (top dose mostly 56.7 µM), most hits filed as cytotoxic. 0.49% of 400,000 active. S2 cells (HEK-293 line with an ATXN2-luciferase reporter) viability, CellTiter-Fluor protease fluorescence, 24 h; also: nearly all actives have a fitted effect of over 40% in size
TGFb inhibitor – qHTS for Inhibitors of TGF-b. Potency, µM (doses to about 46.1 µM), inactives show at the top dose activity, negative = inhibition, most hits filed as inhibitors. 1.2% of 410,000 active. HepG2 CAGA-GFP TGF-b/SMAD3 reporter, GFP fluorescence, 18 h; TGF-beta stimulated, 500 pg/mL final; also: % is scaled to controls: 0 for no effect and ±100 for the full control effect; nearly all actives have a fitted effect of over 65% in size
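Read-out: total well GFP (ex488/em500-530) summed from mean per-cell fluorescence. Cells: HEPG2 CAGA-GFP, 1% FBS DMEM, 18 h at 37 degrees C with 500 pg/mL final TGF-beta. Unstimulated wells served as the full-inhibition control; stimulated DMSO wells = 0%.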
ATXN2 expr inh – Primary qHTS for Inhibitors of ATXN expression | Potency, µM (highest dose often 57 µM), for the others: top-dose activity change, negative = inhibition, usual class: inhibitors | AID 1745845, 2022 | HEK-293 ATXN2-luciferase reporter, luminescence, 24 h | 0.72% of 360,000 active; also: % is scaled to controls: 0 for no effect and ±100 for the full control effect; nearly all actives have a fitted effect of over 55% in size
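qHTS (up to 57 uM final) was run with 24 h compound exposure of reporter cells at 37 °C. Each well was multiplexed: SteadyGlo luminescence measured ATXN2-luciferase expression after a fluorogenic Gly-Phe-AFC viability readout (25 uM final).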
HepG2 viability – qHTS for Inhibitors of TGF-b: Cytotox Counterscreen. HepG2 CAGA-GFP viability, ATP luminescence, 18 h. Potency, µM (top dose mostly 46.1 µM), inactives show at the top dose activity change, negative = cytotoxicity, hits mostly cytotoxic. 0.76% of 410,000 active. AID 588856, 2011
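CellTiter-Glo luminescence gave cytotoxicity after 18 hours at 37 degrees C. The cells were HepG2 CAGA-GFP in 1% FBS DMEM, stimulated with 500 pg/mL TGF-beta after compound addition. %Activity was normalised to no-cell wells (complete cell-killing) and DMSO (no toxicity), and curves were fitted and classified.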
ALOX12 inh – Primary qHTS assay for inhibitors of human arachidonate 12S-lipoxygenase (ALOX12): Round 2; purified 12hLO, xylenol orange hydroperoxide absorbance; Potency, µM (top dose mostly 108 µM), for the others: at the highest dose activity change, negative = inhibition, usual class: inhibitors; 1.1% of 580,000 active; also: % is scaled to controls: 0 for no effect and ±100 for the full control effect
Target sequence (P18054 whole entry, looked up): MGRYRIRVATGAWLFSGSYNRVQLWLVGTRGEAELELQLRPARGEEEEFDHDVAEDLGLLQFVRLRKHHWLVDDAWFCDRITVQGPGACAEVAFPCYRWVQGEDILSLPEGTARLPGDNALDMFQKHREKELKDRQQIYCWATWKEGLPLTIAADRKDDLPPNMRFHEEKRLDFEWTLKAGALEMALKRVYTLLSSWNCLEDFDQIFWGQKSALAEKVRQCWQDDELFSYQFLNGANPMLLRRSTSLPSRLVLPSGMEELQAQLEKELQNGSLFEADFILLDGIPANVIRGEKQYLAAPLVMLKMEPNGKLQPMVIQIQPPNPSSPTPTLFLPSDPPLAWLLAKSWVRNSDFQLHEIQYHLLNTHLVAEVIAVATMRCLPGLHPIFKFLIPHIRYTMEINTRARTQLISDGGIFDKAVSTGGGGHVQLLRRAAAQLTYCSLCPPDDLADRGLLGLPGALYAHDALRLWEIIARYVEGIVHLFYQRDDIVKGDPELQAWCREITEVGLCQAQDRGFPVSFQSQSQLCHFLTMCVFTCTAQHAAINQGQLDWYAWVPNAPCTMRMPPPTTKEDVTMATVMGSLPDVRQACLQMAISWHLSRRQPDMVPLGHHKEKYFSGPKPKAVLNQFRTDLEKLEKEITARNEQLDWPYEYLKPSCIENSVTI
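Purified human 12hLO at 150 nM in 25 mM Hepes, 0.01% Triton X-100, pH 7.0, preincubated 15 min at room temperature with compound. Reaction started with 40 uM arachidonic acid, 30 min at room temperature. Hydroperoxide measured by Fe-xylenol orange, 573/405 nm absorbance ratio.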
An asterisk follows results filed as active; i = inactive; ? = inconclusive; . = no result given; ! = not confirmed by another sample; [ ] = dose if it differs, or a comment. Calls follow the shape of the dose curve; as a rule, active = well fitted curve in the direction sought with a large enough effect; inconclusive = small, poorly fitted or top-dose-only effect, or another doubt; inactive = no such curve, though single readings can be large; an effect the other way counts as inactive or inconclusive. Potency is read from the fitted curve at half-maximal effect.

SMILES | S2 tox | TGFb inhibitor | ATXN2 expr inh | HepG2 viability | ALOX12 inh
COc1ccc(-n2nc([N+](=O)[O-])c(=NCCc3ccc(C)cc3)n2O)cc1 | i | -29.8% | 13.6% | -19.4% | 1.9%
COc1cc(SC#N)ccc1N=Cc1c(C)[nH]n(-c2ccc(Cl)cc2)c1=O | ? | 64.8% | -34.1% | 0.8% | -15.7%
CN(C)CCNC(=O)c1cccc2ccc(-c3ccc(-c4ccccc4)cc3)nc12 | 26.7µM* | -14.9% | -14.5% | -91.8% | 39.8µM*
CCN([C@H](CO)CC(C)C)S(=O)(=O)c1ccccc1 | i | -2.1% | -2.2% | -7.8% | 31.2%
Cc1cccc(NC(=O)c2ccc([N+](=O)[O-])s2)n1 | i | 14.1µM* | . | -103.9% | -20.0%
Cc1ccccc1NC(=S)NCCSc1ccc(Cl)cc1 | i | 0.0% | -18.3% | -6.3% | 44.7µM*
CCOC(=O)Cc1ccc(NC(=O)Nc2nnc(N3CCCCC3C)s2)cc1 (centres undefined) | . | 11.2µM* | . | -39.5% | 5.6%
CC1(C(=O)Nc2ccc3c(c2)OCO3)CCN1C(=O)CCc1ccc(Cl)cc1Cl (centres undefined) | 28.2µM* | -2.8% | -7.2% | -18.2% | ?
CCOC(=O)c1ccc(NC(=S)NC2CC(C)(C)NC(C)(C)C2)cc1 | ? | ? | ? | 11.2µM* | -18.3%
Cn1c(=O)[nH]c(=O)c2c1nc(CN1CCOCC1)n2Cc1ccc(Cl)c(Cl)c1 | . | . | . | . | -0.6%
Cc1ccc(NC(=O)c2ccoc2C)cc1C | i | -10.9% | 75.5% | -42.5% | 6.1%
O=c1n(-c2ccc(Cl)cc2)nc2n1CCN(Cc1cccc3ccccc13)C2 | . | . | . | . | 11.3%[6.33 µM]
COc1ccc(C(=O)N2CCC3(CC2)N=C(c2ccccc2)NO3)cc1 | . | . | . | . | 28.2%
CCCCCC1(C)NC(=S)N(c2ccccc2)N1 (centres undefined) | i | -13.5% | -18.5% | -8.2% | 0.794µM*
Clc1cccc(-c2nc3ccc(Cl)cn3c2Cc2ccsc2)c1 | i | 15.8µM* | 46.0% | -40.7% | .
O=c1oc2ccc(F)cc2cc1S(=O)(=O)N1CCc2ccccc2C1 | . | . | . | . | 4.4%
N#Cc1ccc(OCCSc2ccc3c(c2)OCCO3)cc1 | . | . | . | . | -23.6%
COc1ccc(OC)c(/C=N/NC(=S)NCCc2ccccc2)c1 | i | 0.0% | -11.0% | 6.6% | 44.7µM*
COc1cc(C(=O)Oc2ccccc2/C=N/NC(=O)c2ccc(Cl)cc2)cc(OC)c1OC | ? | 7.08µM* | 0.0% | 5.7% | 18.0%
CC1(C)C=Cc2c(c3c(c4c(=O)c(-c5ccc(O)cc5)coc24)OC(C)(C)CC3)O1 | . | 14.1µM* | ? | -83.1% | ?
COc1ccc2cc(C(=O)NCC(C)C)c(C)nc2c1 | . | . | . | . | 1.8%
Cc1cc(C(=O)Cn2c(=O)c3c(ncn3C3CCCC3)n(Cc3ccccc3)c2=O)c(C)n1C | . | . | . | . | -19.3%
COc1ccc(NS(=O)(=O)c2cccc(NC(=O)CCC(=O)c3cccs3)c2)cc1 | ? | -20.6% | 6.4% | -19.3% | -3.3%
COc1ccccc1NC(=O)C(=O)Nc1ccccn1 | i | ? | 60.0% | -0.2% | 11.6%
Cc1ccc(Nc2nc(N)nc(COc3ccccc3C(N)=O)n2)cc1 | . | . | . | . | -3.4%
CNc1ccc(Br)cc(C(=O)/C=C/c2ccc(OC)cc2)c1=O | i | 9.0% | ? | -18.9% | 31.6µM*
O=C1C=C(c2ccc(Cl)c(C(F)(F)F)c2)C[C@@H](c2ccc(Cl)cc2)C1 | i | 14.1µM* | -16.4% | -45.0% | 0.4%
O[C@H]1C[C@H](c2ccccc2)N(Cc2cccs2)C[C@@H]1n1cc(-c2ccc(F)cc2)nn1 | 31.6µM* | ? | 15.8µM* | 11.2µM* | 35.5µM*
CNc1oc(-c2cc(S(=O)(=O)N(C)c3ccccc3)c(C)o2)nc1C#N | . | . | . | . | 12.2%
CC1=C(O)C(=O)CO1 | . | . | . | . | 25.1µM*
